Experimental data reported in article PMC5700166.
Where a chain is given by its changes, count along the chain named.

Legend:
Experiment in all cases: protein-binding microarray (PBM); PBM: ~300 nM protein, 6 mM HEPES pH 7.8, 80 mM KCl, 0.5 mM EDTA, 0.5 mM EGTA, 6% glycerol, 35 ng/ul poly-dIdC, 1% milk, 1 h, room temperature; Ap Aiptasia and Nv Nematostella (sea anemones) / Co Capsaspora / Aq Amphimedon (sponge) / Dm Drosophila / Hu human; RHD is the Rel homology domain; high values mean tight binding
Conditions in all cases: dsDNA, one strand shown
GST-Ap-NF-kB RHD = target: T1, GST-Ap-NF-kB RHD (Exaiptasia pallida (Aiptasia), UniProt A0A913YAJ5 2-422)
T1 sequence: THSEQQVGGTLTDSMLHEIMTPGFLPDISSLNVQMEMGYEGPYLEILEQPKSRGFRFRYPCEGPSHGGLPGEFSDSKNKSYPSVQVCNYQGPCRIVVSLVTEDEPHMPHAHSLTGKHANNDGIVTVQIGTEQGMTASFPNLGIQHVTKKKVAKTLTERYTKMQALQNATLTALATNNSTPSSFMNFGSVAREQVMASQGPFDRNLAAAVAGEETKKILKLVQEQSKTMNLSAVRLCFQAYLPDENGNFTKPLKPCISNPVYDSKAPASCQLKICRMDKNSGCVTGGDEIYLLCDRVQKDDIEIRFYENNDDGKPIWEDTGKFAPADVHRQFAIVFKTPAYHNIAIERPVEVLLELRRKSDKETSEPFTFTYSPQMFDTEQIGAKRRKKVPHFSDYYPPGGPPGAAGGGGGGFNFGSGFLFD

[1] = target: T2, GST-Nv-NF-kB (Cys allele) (Nematostella vectensis, UniProt E5G601 2-411)
T2 sequence: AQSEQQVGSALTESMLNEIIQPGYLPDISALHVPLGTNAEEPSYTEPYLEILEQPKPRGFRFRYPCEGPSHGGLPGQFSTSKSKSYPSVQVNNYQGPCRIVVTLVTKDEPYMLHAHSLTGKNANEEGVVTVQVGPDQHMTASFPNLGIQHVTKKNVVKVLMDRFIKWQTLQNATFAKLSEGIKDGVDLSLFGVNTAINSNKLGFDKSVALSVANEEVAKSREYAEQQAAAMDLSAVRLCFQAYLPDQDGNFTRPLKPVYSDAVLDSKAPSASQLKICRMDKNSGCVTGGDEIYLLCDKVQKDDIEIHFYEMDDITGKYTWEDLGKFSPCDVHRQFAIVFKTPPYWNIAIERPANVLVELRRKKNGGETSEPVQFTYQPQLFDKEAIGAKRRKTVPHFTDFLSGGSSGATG

[2] = target: T3, GST-Nv-NF-kB (Ser allele) (Nematostella vectensis, UniProt A7UNT2 2-411)
T3 sequence: T2 sequence with Q21R, C66S, S207N, E215Q, V217A, E225K, A268E, D399E

GST-Co-NF-kB = target: T4, GST-Co-NF-kB (Capsaspora owczarzaki, UniProt F1ARL5 200-546)
T4 sequence: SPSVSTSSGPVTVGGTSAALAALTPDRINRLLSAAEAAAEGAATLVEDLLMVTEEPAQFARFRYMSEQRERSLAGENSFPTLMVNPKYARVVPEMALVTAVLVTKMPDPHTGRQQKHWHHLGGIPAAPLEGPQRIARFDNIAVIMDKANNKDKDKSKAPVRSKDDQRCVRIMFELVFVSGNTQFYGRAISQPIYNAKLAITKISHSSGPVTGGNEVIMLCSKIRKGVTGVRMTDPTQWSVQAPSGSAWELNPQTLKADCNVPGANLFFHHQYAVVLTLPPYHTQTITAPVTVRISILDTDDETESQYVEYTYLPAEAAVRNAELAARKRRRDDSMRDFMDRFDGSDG

GST-Dm-Relish = target: T5, GST-Dm-Relish (Drosophila melanogaster, UniProt Q94527 99-473)
T5 sequence: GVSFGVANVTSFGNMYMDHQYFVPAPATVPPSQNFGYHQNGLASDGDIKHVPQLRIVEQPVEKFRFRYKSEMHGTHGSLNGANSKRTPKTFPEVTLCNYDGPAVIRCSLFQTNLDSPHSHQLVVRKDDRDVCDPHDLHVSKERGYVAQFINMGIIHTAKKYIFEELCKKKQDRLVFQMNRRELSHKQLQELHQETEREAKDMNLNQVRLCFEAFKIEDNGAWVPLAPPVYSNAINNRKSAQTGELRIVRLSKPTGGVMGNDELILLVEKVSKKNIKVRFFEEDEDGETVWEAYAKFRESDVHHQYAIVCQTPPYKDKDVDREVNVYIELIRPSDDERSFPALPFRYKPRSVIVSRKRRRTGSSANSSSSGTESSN

GST-Aq-NF-kB = target: T6, GST-Aq-NF-kB (Amphimedon queenslandica, UniProt A9Y5G7 2-389)
T6 sequence: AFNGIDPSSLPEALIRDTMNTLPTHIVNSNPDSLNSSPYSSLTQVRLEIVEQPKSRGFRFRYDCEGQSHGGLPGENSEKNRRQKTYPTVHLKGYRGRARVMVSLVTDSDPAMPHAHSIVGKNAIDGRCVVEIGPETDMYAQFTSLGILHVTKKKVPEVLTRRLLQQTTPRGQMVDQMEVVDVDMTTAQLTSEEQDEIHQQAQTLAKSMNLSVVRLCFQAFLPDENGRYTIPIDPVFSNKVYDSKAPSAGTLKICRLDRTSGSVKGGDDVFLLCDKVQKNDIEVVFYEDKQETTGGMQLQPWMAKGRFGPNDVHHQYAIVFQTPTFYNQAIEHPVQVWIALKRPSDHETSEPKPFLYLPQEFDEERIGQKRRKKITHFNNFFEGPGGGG

GST-Hu-p50 = GST-Hu-p50 (Homo sapiens, UniProt P19838 7-356)
GST-Hu-p50, sequence (P19838 7-356): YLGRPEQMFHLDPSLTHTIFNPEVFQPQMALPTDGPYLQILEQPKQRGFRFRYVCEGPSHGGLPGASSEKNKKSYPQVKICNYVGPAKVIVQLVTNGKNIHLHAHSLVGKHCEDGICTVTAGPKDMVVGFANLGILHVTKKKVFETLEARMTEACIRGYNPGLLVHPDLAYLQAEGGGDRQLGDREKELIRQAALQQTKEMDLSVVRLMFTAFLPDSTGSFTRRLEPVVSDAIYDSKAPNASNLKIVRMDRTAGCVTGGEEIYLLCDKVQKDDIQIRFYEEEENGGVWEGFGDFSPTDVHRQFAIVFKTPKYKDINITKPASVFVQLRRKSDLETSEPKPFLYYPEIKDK

| Sequence | binding signal (GST-Ap-NF-kB RHD) | binding signal [1] | binding signal [2] | binding signal (GST-Co-NF-kB) | binding signal (GST-Dm-Relish) | binding signal (GST-Aq-NF-kB) | binding signal (GST-Hu-p50) |
| --- | --- | --- | --- | --- | --- | --- | --- |
| CCGATTAACATCATCAGGGGAAATGATGTTAATCGGGTCTTGATTCGCTTGACGCTGCTG | 5.62 z-score | 7.05 z-score | 8.79 z-score | 5.8 z-score | 2.39 z-score | 4.58 z-score | 5.42 z-score |
| CCGATTAACATCATGGGGGGTAATGATGTTAATCGGGTCTTGATTCGCTTGACGCTGCTG | 3.64 z-score | 3.18 z-score | 2.78 z-score | 5.06 z-score | 2.79 z-score | 3.56 z-score | 3.21 z-score |
| CCGATTAACATCAATATATTCCCTGATGTTAATCGGGTCTTGATTCGCTTGACGCTGCTG | 4.19 z-score | 4.64 z-score | 4.95 z-score | 4.09 z-score | 2.1 z-score | 3.52 z-score | 2.88 z-score |
| CCGATTAACATCAGGGAATTTTATGATGTTAATCGGGTCTTGATTCGCTTGACGCTGCTG | 6.12 z-score | 9.33 z-score | 8.44 z-score | 4.82 z-score | 6.83 z-score | 8.16 z-score | 6.55 z-score |
| CCGATTAACATCAAGATTTTCCCTGATGTTAATCGGGTCTTGATTCGCTTGACGCTGCTG | 4.58 z-score | 6.22 z-score | 7.42 z-score | 5.04 z-score | 1.5 z-score | 5.78 z-score | 4.29 z-score |
| CCGATTAACATCAGGGGAATCACTGATGTTAATCGGGTCTTGATTCGCTTGACGCTGCTG | 8.92 z-score | 8.19 z-score | 8.51 z-score | 6.78 z-score | 10.6 z-score | 7.41 z-score | 6.51 z-score |
| CCGATTAACATCAGGGGAAAGGATGATGTTAATCGGGTCTTGATTCGCTTGACGCTGCTG | 4.44 z-score | 5.7 z-score | 6.71 z-score | 4.77 z-score | 1.2 z-score | 4.14 z-score | 3.87 z-score |
| CCGATTAACATCAATGGGATTTCTGATGTTAATCGGGTCTTGATTCGCTTGACGCTGCTG | 2.83 z-score | 2.72 z-score | 2.22 z-score | 1.38 z-score | 5.37 z-score | 2.47 z-score | 2.6 z-score |
| CCGATTAACATCAGACTTCCCCCTGATGTTAATCGGGTCTTGATTCGCTTGACGCTGCTG | 7.28 z-score | 7.38 z-score | 7.81 z-score | 7.84 z-score | 7.18 z-score | 6.8 z-score | 6.2 z-score |
| CCGATTAACATCAGATTTTCCCATGATGTTAATCGGGTCTTGATTCGCTTGACGCTGCTG | 3.85 z-score | 5.14 z-score | 6.26 z-score | 5 z-score | 1.26 z-score | 4.25 z-score | 3.82 z-score |
| CCGATTAACATCAAAATCCCCCTTGATGTTAATCGGGTCTTGATTCGCTTGACGCTGCTG | 10.1 z-score | 10.7 z-score | 12.1 z-score | 6.3 z-score | 10.2 z-score | 8.68 z-score | 8.9 z-score |
